Laboratory results: PubChem BioAssay (NCI)
About 83,000 compounds went through this panel and 20% of them were active in at least one assay; those are over-represented in the sample as a whole.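 Percent growth is the endpoint: 0 to 100 indicates growth inhibition (40 means 60% inhibition), 0 means no net growth, and negative values indicate cell death.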 The source made the active and inactive calls. How the source made its calls: active means growth percent below 10; inactive means the rest.

system: HCC-2998 colon; assay: NCI-60 one-dose screen, 48 h (100 = growth as untreated, 0 = no growth, -100 = all killed); details: 10 µM unless noted

Structure (SMILES)	growth
COc1ccc(C2=Nc3c(N)ncnc3NC(c3cccc(Nc4ccnc5cc(C(F)(F)F)ccc45)c3)C2)cc1 (stereo not given)	72.1% (inactive)
Clc1ccc(-c2cn3ccsc3n2)c(Cl)c1Cl	92.5% (inactive)
CCSC1=CC(=O)c2ccccc2C1=O	117% (inactive)
Fc1ccc2c(c1)c(-c1nc(-c3c[nH]c4ncccc34)cs1)cn2CCCN1CCOCC1	74.3% (inactive)
C[Se]C(=O)CC1=C2C=C(F)C=CC2/C(=C\c2ccc(S(C)=O)cc2)C1C (stereo not given)	68.9% (inactive)
COc1cc(N2C(=O)[C@H](c3ccccc3)C2c2ccc(SC)cc2)cc(OC)c1OC (stereo not given in full)	12.6% (inactive)
Cc1ccc(/C=C2\CN(C(=O)C(Cl)Cl)C/C(=C\c3ccc(C)cc3)C2=O)cc1	-89.6% (active)
CCCCCCC(CCCC)COC(=O)c1ccc(Cl)cc1 (stereo not given)	121% (inactive)
Cc1ccc2nc(Cl)c(Cn3nnnc3SCc3ccccc3)cc2c1	111% (inactive)
O=C(O)c1cn(C2CC2)c2cc(N3CCN(C(=O)N/N=C/c4ccccc4)CC3)c(F)cc2c1=O	99.9% (inactive)
CC12CCC(/C(=C/NNc3ccc([N+](=O)[O-])cc3[N+](=O)[O-])C1=O)C2(C)C (stereo not given)	93.4% (inactive)
CCOC(=O)Cn1c(=O)c2c3ccccc3n(C)c2n2nnc(-c3ccccc3)c12	67.8% (inactive)
COc1cc(C#Cc2ccc(=O)oc2C#Cc2ccccc2)cc(OC)c1OC	29.1% (inactive)
COc1ccc(C/C(C)=C(/c2ccc(OCCN3CCCCCC3)cc2)c2ccc(OC(=O)NCc3ccccc3)cc2)cc1	89.1% (inactive)
Cc1c2cc[nH]c(=O)c2c(C)c2c1[nH]c1ccc(OC(=O)c3ccccc3)cc12	57.7% (inactive)
Clc1nccc2c(-c3csc(-c4c[nH]c5ccccc45)n3)c[nH]c12	63.7% (inactive)
Cc1cccc(-n2c(C)nc3ccc(N4CCCNC4=O)cc3c2=O)c1	109% (inactive)
Cc1nn(-c2ccccc2)c(N2CCCCC2)c1/C=N/NC(=O)Cn1c(=O)sc2ccccc21	68.4% (inactive)
C#CCOc1cccc(-c2ncc3cc(NC(=O)CCl)ccc3n2)c1	-7.49% (active)
C=CCOC(=O)C1=C(C)NC(=O)NC1c1c(Cl)n(C)c2ccccc12 (stereo not given)	104% (inactive)

Structure (SMILES)	growth
Cc1ccc(C(=O)c2ccc(CC(=O)N/N=C/c3ccc(O)cc3O)n2C)cc1	59.6% (inactive)
COc1cc(C(=O)/C=C/c2c(-c3cccs3)nc3ccccn23)cc(OC)c1OC	17.1% (inactive)
CC(/C=C1\SC(=S)N(CC(=O)NC(Cc2c[nH]c3ccccc23)C(=O)O)C1=O)=C\c1ccccc1 (stereo not given)	103% (inactive)
CC(C)[C@@]12C[C@@H](OC(=O)COC(=O)c3ccccc3)[C@@](C)(O1)[C@@H]1CC[C@@H](C)[C@H]1[C@@H]2OC(=O)/C=C/c1ccccc1	97.2% (inactive)
COc1ccc2c(c1)c(-c1nonc1-c1cn(C)c3ccc(OC)cc13)cn2C	65.7% (inactive)
O=C(Cn1nnc2ccccc21)Nc1ccc(-c2nc3ccccc3s2)cc1	93.7% (inactive)
CC(=O)c1c(Nc2ccc(F)c(F)c2F)[nH]c2c(F)cc(F)cc2c1=O	7.96% (active)
CC/C=C1/C(=O)C=C[C@@H]1C/C=C\CCCC(=O)OC	114% (inactive)
O=C(CCCCCCN1CC(=O)N2[C@@H](C3CCCCC3)c3[nH]c4ccccc4c3C[C@H]2C1=O)NO	94% (inactive)
COc1cc(C(=O)c2c(-c3ccccc3)oc3c(OC)cccc23)cc(OC)c1O	-3.66% (active)
O=C1NC(=C(Cl)Cl)/C(=N/S(=O)(=O)N2CCCCC2)N1	4.74% (active)
COc1ccc(C2=CN3CC=CCC3CC2=O)cc1 (stereo not given)	100% (inactive)
CCN(CC)c1ccc(/C=N/NC(=O)c2ccc(Nc3ccnc(C(F)(F)F)c3)cc2)c(O)c1	38.3% (inactive)
S=c1[nH]c2cc(Cl)ccc2o1	115% (inactive)
NC(=S)N/N=C/c1cn(-c2ccccc2)nc1-c1cc2ccccc2oc1=O	88.4% (inactive)
COc1ncc2cc1NS(=O)(=O)c1cccc(c1)C(=O)NCC1=CC=C(S1)c1ncnc3c1SC2=C3C	-43.1% (active)
CN(C)c1ccc(-c2cc(-c3ccc(Nc4nc(Nc5ccc(Cl)cc5)nc(Nc5ccc(Cl)cc5)n4)cc3)nc(N)c2C#N)cc1	107% (inactive)
Cc1ccc(N=Nc2c(N)nn(-c3ccccc3)c2N)cc1	46.1% (inactive)
CCN1C(=O)N(CC)C2C1NN=C1SCC(=O)N12 (stereo not given)	105% (inactive)
COP(=O)(OC)c1nnn(-c2cccc([N+](=O)[O-])c2)c1C	110% (inactive)

system: KM12 colon; assay: as above; details: 10 µM unless noted

Structure (SMILES)	growth
COc1ccc(C2=Nc3c(N)ncnc3NC(c3cccc(Nc4ccnc5cc(C(F)(F)F)ccc45)c3)C2)cc1 (stereo not given)	47.1% (inactive)
Clc1ccc(-c2cn3ccsc3n2)c(Cl)c1Cl	98.1% (inactive)
CCSC1=CC(=O)c2ccccc2C1=O	93.8% (inactive)
Fc1ccc2c(c1)c(-c1nc(-c3c[nH]c4ncccc34)cs1)cn2CCCN1CCOCC1	22.5% (inactive)
C[Se]C(=O)CC1=C2C=C(F)C=CC2/C(=C\c2ccc(S(C)=O)cc2)C1C (stereo not given)	50.1% (inactive)
COc1cc(N2C(=O)[C@H](c3ccccc3)C2c2ccc(SC)cc2)cc(OC)c1OC (stereo not given in full)	10.2% (inactive)
Cc1ccc(/C=C2\CN(C(=O)C(Cl)Cl)C/C(=C\c3ccc(C)cc3)C2=O)cc1	-65.8% (active)
CCCCCCC(CCCC)COC(=O)c1ccc(Cl)cc1 (stereo not given)	108% (inactive)
Cc1ccc2nc(Cl)c(Cn3nnnc3SCc3ccccc3)cc2c1	101% (inactive)
O=C(O)c1cn(C2CC2)c2cc(N3CCN(C(=O)N/N=C/c4ccccc4)CC3)c(F)cc2c1=O	94.8% (inactive)
CC12CCC(/C(=C/NNc3ccc([N+](=O)[O-])cc3[N+](=O)[O-])C1=O)C2(C)C (stereo not given)	90.7% (inactive)
CCOC(=O)Cn1c(=O)c2c3ccccc3n(C)c2n2nnc(-c3ccccc3)c12	99.7% (inactive)
COc1cc(C#Cc2ccc(=O)oc2C#Cc2ccccc2)cc(OC)c1OC	82.7% (inactive)
COc1ccc(C/C(C)=C(/c2ccc(OCCN3CCCCCC3)cc2)c2ccc(OC(=O)NCc3ccccc3)cc2)cc1	80.9% (inactive)
Cc1c2cc[nH]c(=O)c2c(C)c2c1[nH]c1ccc(OC(=O)c3ccccc3)cc12	39% (inactive)
Clc1nccc2c(-c3csc(-c4c[nH]c5ccccc45)n3)c[nH]c12	47.5% (inactive)
Cc1cccc(-n2c(C)nc3ccc(N4CCCNC4=O)cc3c2=O)c1	111% (inactive)
Cc1nn(-c2ccccc2)c(N2CCCCC2)c1/C=N/NC(=O)Cn1c(=O)sc2ccccc21	54% (inactive)
C#CCOc1cccc(-c2ncc3cc(NC(=O)CCl)ccc3n2)c1	14.2% (inactive)
C=CCOC(=O)C1=C(C)NC(=O)NC1c1c(Cl)n(C)c2ccccc12 (stereo not given)	102% (inactive)

Structure (SMILES)	growth
Cc1ccc(C(=O)c2ccc(CC(=O)N/N=C/c3ccc(O)cc3O)n2C)cc1	36.1% (inactive)
COc1cc(C(=O)/C=C/c2c(-c3cccs3)nc3ccccn23)cc(OC)c1OC	-25.6% (active)
CC(/C=C1\SC(=S)N(CC(=O)NC(Cc2c[nH]c3ccccc23)C(=O)O)C1=O)=C\c1ccccc1 (stereo not given)	107% (inactive)
CC(C)[C@@]12C[C@@H](OC(=O)COC(=O)c3ccccc3)[C@@](C)(O1)[C@@H]1CC[C@@H](C)[C@H]1[C@@H]2OC(=O)/C=C/c1ccccc1	94.9% (inactive)
COc1ccc2c(c1)c(-c1nonc1-c1cn(C)c3ccc(OC)cc13)cn2C	25.8% (inactive)
O=C(Cn1nnc2ccccc21)Nc1ccc(-c2nc3ccccc3s2)cc1	91.4% (inactive)
CC(=O)c1c(Nc2ccc(F)c(F)c2F)[nH]c2c(F)cc(F)cc2c1=O	2.32% (active)
CC/C=C1/C(=O)C=C[C@@H]1C/C=C\CCCC(=O)OC	17.1% (inactive)
O=C(CCCCCCN1CC(=O)N2[C@@H](C3CCCCC3)c3[nH]c4ccccc4c3C[C@H]2C1=O)NO	81.3% (inactive)
COc1cc(C(=O)c2c(-c3ccccc3)oc3c(OC)cccc23)cc(OC)c1O	16.6% (inactive)
O=C1NC(=C(Cl)Cl)/C(=N/S(=O)(=O)N2CCCCC2)N1	5.62% (active)
COc1ccc(C2=CN3CC=CCC3CC2=O)cc1 (stereo not given)	104% (inactive)
CCN(CC)c1ccc(/C=N/NC(=O)c2ccc(Nc3ccnc(C(F)(F)F)c3)cc2)c(O)c1	24.6% (inactive)
S=c1[nH]c2cc(Cl)ccc2o1	100% (inactive)
NC(=S)N/N=C/c1cn(-c2ccccc2)nc1-c1cc2ccccc2oc1=O	30.9% (inactive)
COc1ncc2cc1NS(=O)(=O)c1cccc(c1)C(=O)NCC1=CC=C(S1)c1ncnc3c1SC2=C3C	-62.1% (active)
CN(C)c1ccc(-c2cc(-c3ccc(Nc4nc(Nc5ccc(Cl)cc5)nc(Nc5ccc(Cl)cc5)n4)cc3)nc(N)c2C#N)cc1	74.1% (inactive)
Cc1ccc(N=Nc2c(N)nn(-c3ccccc3)c2N)cc1	27.6% (inactive)
CCN1C(=O)N(CC)C2C1NN=C1SCC(=O)N12 (stereo not given)	105% (inactive)
COP(=O)(OC)c1nnn(-c2cccc([N+](=O)[O-])c2)c1C	105% (inactive)
